From PubChem BioAssay (EPA / NIEHS)
Values joined by “and” are separate entries in the source; they are usually repeats but may differ in a detail not shown here. Equal values may be shown once. Results filed as inconclusive are left out. Some compounds were tested as several samples or in several runs, with calls that do not always agree. Active and inactive are the calls of the source. How the source made its calls, unless noted: active means hit-call score of the fitted dose curve at least 0.9, where 1 is the maximum; inconclusive means response in the unintended direction; inactive means score below 0.9.

How the values were obtained:
[1] = target: Estrogen receptor beta (Homo sapiens) (UniProt Q92731); assay: OT_ER_ERbERb_1440: Odyssey Thera (OT) 24-hour HEK293T Protein-Complementation Assay for Estrogen Receptor-beta/-beta Homodimer (AID 2283380);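 further: fluorescence gain from ER beta LBD homodimer complementation read by laser scanning cytometry; scored as signal increase over DMSO baseline for both agonists and antagonists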
Sequence of Estrogen receptor beta (Homo sapiens) (Q92731 whole entry, looked up, the tested form may be a part): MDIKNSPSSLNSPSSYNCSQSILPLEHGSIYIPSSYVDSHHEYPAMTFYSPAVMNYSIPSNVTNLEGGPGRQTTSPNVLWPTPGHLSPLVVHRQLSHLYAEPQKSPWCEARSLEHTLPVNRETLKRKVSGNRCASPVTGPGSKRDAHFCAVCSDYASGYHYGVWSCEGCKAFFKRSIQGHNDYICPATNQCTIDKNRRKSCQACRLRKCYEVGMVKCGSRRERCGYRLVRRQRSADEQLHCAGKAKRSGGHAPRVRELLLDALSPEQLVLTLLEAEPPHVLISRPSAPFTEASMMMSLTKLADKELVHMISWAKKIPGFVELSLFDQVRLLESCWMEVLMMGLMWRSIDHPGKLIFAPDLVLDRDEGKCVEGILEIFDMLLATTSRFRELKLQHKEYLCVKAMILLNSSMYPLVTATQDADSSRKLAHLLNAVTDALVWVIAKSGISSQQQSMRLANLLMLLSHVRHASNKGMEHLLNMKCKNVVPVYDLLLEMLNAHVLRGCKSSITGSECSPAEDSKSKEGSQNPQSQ
Procedure, shortened: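 HEK293T cells stably expressing human ER-beta LBD (aa 310-547) PCA homodimer pair, dosed 24 h; formaldehyde-fixed, Draq5-stained. Readout: increase in nuclear (agonist) or nuclear plus cytoplasmic (antagonist) fluorescence intensity versus DMSO, gain-of-signal fitting.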

[2] = target: Estrogen receptor (Homo sapiens) (UniProt P03372); assay: OT_ERa_GFPERaERE_0480: Odyssey Thera (OT) 8-hour HeLa Transcription Induction Assay for Estrogen Receptor (AID 2283381; active means hit-call score of the fitted dose curve at least 0.9, where 1 is the maximum; inactive means score below 0.9)
Sequence of Estrogen receptor (Homo sapiens) (P03372 whole entry, looked up): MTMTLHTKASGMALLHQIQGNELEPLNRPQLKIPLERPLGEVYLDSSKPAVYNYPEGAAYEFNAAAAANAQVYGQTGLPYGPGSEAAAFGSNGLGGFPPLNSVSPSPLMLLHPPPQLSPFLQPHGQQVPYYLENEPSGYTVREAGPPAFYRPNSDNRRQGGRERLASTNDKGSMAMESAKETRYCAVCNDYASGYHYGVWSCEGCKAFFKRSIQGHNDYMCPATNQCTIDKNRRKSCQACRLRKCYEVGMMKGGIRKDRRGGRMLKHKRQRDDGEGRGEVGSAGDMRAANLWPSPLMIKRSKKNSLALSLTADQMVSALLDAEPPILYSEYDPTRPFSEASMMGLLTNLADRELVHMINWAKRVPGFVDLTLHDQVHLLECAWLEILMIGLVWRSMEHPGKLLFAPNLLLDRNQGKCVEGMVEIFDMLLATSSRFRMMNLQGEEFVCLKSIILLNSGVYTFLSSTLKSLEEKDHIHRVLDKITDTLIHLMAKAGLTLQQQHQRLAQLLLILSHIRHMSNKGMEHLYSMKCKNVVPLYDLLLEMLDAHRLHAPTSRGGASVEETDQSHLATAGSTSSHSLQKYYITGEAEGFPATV
Procedure, shortened: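 Human cervical HeLa cells were treated for 8 hours, after which ERE-driven GFP induction was measured by fluorescence microscopy; increases over DMSO baseline defined activity.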

[3] = target: Estrogen receptor (Homo sapiens) (UniProt P03372); assay: OT_ERa_GFPERaERE_0120: Odyssey Thera (OT) 2-hour HeLa Transcription Induction Assay for Estrogen Receptor (AID 2283382)
Procedure, shortened: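 Cells (human cervical HeLa) receive compound, incubate 2 hours, then are imaged for fluorescent reporter induction. Images are quantified by high content analysis, and activity is fitted as gain of signal against DMSO.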

[4] = target: Retinoic acid receptor RXR-alpha (Homo sapiens) (UniProt P19793); assay: OT_NURR1_NURR1RXRa_0480: Odyssey Thera (OT) 8-hour HEK293T Protein Complementation Assay for Nurr1/retinoid X receptor (RXR) (AID 2283385)
Sequence of Retinoic acid receptor RXR-alpha (Homo sapiens) (P19793 whole entry, looked up, the tested form may be a part): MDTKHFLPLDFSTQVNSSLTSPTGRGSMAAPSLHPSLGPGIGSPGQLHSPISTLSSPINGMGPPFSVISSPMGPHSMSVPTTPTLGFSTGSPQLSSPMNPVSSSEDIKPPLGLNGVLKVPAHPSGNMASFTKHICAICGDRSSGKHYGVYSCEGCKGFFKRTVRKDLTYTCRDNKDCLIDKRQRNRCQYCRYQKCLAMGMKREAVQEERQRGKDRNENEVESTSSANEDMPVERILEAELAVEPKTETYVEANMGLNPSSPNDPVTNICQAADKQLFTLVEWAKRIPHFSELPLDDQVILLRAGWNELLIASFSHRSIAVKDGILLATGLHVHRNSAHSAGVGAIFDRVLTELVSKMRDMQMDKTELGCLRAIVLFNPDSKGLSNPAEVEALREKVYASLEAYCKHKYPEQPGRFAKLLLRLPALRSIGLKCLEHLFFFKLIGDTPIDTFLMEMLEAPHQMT
Procedure, shortened: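 Interaction of bait and prey reconstitutes a functional reporter, whose fluorescence was measured in HEK293T cells dosed with compound for 8 hours. Signal gain relative to DMSO defined the single endpoint.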

[5] = target: Retinoic acid receptor RXR-alpha (Homo sapiens) (UniProt P19793); assay: OT_NURR1_NURR1RXRa_1440: Odyssey Thera (OT) 24-hour HEK293T Protein Complementation Assay for Nurr1/retinoid X receptor (RXR) (AID 2283386)
Procedure, shortened: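 Steps: fragment-tagged Nurr1 and RXRα expressed in HEK293T; compounds added; after 24 h, complemented reporter quantified by fluorescence intensity; signal increase over DMSO fitted as the single endpoint.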

[6] = target: Peroxisome proliferator-activated receptor gamma (Homo sapiens) (UniProt P37231); assay: OT_PPARg_PPARgSRC1_0480: Odyssey Thera (OT) 8-hour Protein-Complementation Assay for Peroxisome Proliferator-activated Receptor Gamma / SRC-1 Co-activator (AID 2283387);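 further: nuclear to cytoplasmic split Venus YFP fluorescence ratio reporting PPARg SRC-1 interaction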
Sequence of Peroxisome proliferator-activated receptor gamma (Homo sapiens) (P37231 whole entry, looked up, the tested form may be a part): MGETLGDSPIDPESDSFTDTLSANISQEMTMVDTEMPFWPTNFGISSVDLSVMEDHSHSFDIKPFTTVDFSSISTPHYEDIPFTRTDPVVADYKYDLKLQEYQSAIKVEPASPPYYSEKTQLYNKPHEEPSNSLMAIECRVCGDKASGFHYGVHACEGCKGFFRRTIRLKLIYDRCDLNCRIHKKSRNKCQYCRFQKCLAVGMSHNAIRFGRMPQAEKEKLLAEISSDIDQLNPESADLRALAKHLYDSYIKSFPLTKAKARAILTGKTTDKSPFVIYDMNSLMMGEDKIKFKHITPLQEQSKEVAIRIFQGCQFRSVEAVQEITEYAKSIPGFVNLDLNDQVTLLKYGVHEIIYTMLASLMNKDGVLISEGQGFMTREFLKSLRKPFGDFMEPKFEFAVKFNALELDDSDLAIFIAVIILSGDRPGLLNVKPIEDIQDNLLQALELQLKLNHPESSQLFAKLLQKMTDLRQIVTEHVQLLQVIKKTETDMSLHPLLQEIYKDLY
Procedure, shortened: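 Protein-fragment complementation in HEK293T: Venus YFP halves (residues 1-158, 159-239, mutated to IFP1/IFP2) fused to PPARg/SRC-1. 8 h exposure; N/C ratio at 488 nm; DMSO negative control.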

[7] = target: Peroxisome proliferator-activated receptor gamma (Homo sapiens) (UniProt P37231); assay: OT_PPARg_PPARgSRC1_1440: Odyssey Thera (OT) 24-hour Protein-Complementation Assay for Peroxisome Proliferator-activated Receptor Gamma/ SRC-1 Co-activator (AID 2283388);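 further: nuclear to cytoplasmic ratio of reconstituted Venus YFP fluorescence in fixed imaged cells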
Procedure, shortened: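 Transient HEK293T, YFP fragments 1-158/159-239 (mutant IFP1/IFP2) fused to PPARg/SRC-1; 24 h dosing; fix 4% formaldehyde, Draq5; Opera imaging 488/635 nm; N/C ratio, gain vs DMSO.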

[8] = read-out: Tumor necrosis factor receptor superfamily member 6 (Homo sapiens) (UniProt P25445); assay: LTEA_HepaRG_FAS: Life Technologies and Expression Analysis (LTEA) Assay for Fas cell surface death receptor (FAS) using HepaRG (AID 2283447; active means hit-call score of the fitted dose curve at least 0.9, where 1 is the maximum; inactive means score below 0.9); conditions: mRNA level, 48 h; actives raise or lower the signal
Procedure, shortened: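 Differentiated human HepaRG cells, pre-cultured 48 h, were exposed in duplicate for 48 h to 8-point half-log concentrations (top 100 uM, 0.5% DMSO) in serum-free induction medium; FAS mRNA measured by qRT-PCR, normalized to ACTB/GAPDH/POLR2A, bidirectional fit versus DMSO.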

[9] = CEETOX_H295R_11DCORT: CeeTox H295R High-throughput Steroidogenesis Assay for 11-Deoxycortisol (11DCORT) (AID 2283432; active means hit-call score of the fitted dose curve at least 0.9, where 1 is the maximum; inactive means score below 0.9); conditions: actives raise or lower the signal
Procedure, shortened: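 Adrenal carcinoma line H295R, run per OECD 456 with minor changes, was forskolin-stimulated (10 uM, 48 h) before a 48 h chemical exposure at 0.1% DMSO. Secreted 11-deoxycortisol was quantified by HPLC-MS/MS.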

[10] = CEETOX_H295R_OHPREG: CeeTox H295R High-throughput Steroidogenesis Assay for OH-Pregnenolone (OHPREG) (AID 2283434; active means hit-call score of the fitted dose curve at least 0.9, where 1 is the maximum; inactive means score below 0.9); conditions: actives raise or lower the signal
Procedure, shortened: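 Readout: HPLC-MS/MS of 17alpha-hydroxypregnenolone in medium after 48 h chemical exposure of H295R cells pretreated with forskolin. Values fitted bidirectionally relative to DMSO; chemicals reducing viability to 20–70% were retested after 10-fold dilution.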

[11] = CEETOX_H295R_OHPROG: CeeTox H295R High-throughput Steroidogenesis Assay for OH-Progesterone (OHPROG) (AID 2283435; active means hit-call score of the fitted dose curve at least 0.9, where 1 is the maximum; inactive means score below 0.9); conditions: actives raise or lower the signal
Procedure, shortened: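 Steps: seed H295R cells and adhere overnight; stimulate with 10 uM forskolin for 48 h; replace with chemical-containing medium (0.1% DMSO) for 48 h; extract medium with MTBE; quantify 17alpha-hydroxyprogesterone by reverse-phase C18 HPLC-MS/MS against a 7-point curve.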

[12] = CEETOX_H295R_CORTISOL: CeeTox H295R High-throughput Steroidogenesis Assay for Cortisol (AID 2283438; active means hit-call score of the fitted dose curve at least 0.9, where 1 is the maximum; inactive means score below 0.9); conditions: actives raise or lower the signal
Procedure, shortened: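 Cortisol synthesis by H295R cells is measured 48 h after chemical dosing, following a 48 h stimulation with 10 uM forskolin. Hormone is extracted and quantified by HPLC-MS/MS, and activity is fitted bidirectionally against the DMSO control.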

[13] = CEETOX_H295R_DOC: CeeTox H295R High-throughput Steroidogenesis Assay for DOC (AID 2283439; active means hit-call score of the fitted dose curve at least 0.9, where 1 is the maximum; inactive means score below 0.9); conditions: actives raise or lower the signal
Procedure, shortened: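 Steps: seed H295R, adhere overnight; 10 uM forskolin 48 h; replace with chemical medium (0.1% DMSO) 48 h; collect medium, MTBE extraction, HPLC-MS/MS for DOC. Viability then checked by MTT; cytotoxic chemicals diluted until viability ≥70%.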

[14] = CEETOX_H295R_ESTRADIOL: CeeTox H295R High-throughput Steroidogenesis Assay for Estradiol (AID 2283440; active means hit-call score of the fitted dose curve at least 0.9, where 1 is the maximum; inactive means score below 0.9;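 further: estradiol secreted into medium quantified by LC-MS/MS after dansyl derivatisation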); conditions: actives raise or lower the signal
Procedure, shortened: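 Following OECD 456 with minor changes, H295R cells received 10 uM forskolin for 48 h and then test chemical for 48 h. Hormone output was read by HPLC-MS/MS, with cytotoxic concentrations diluted until MTT viability reached ≥70%.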

[15] = CEETOX_H295R_ESTRONE: CeeTox H295R High-throughput Steroidogenesis Assay for Estrone (AID 2283441; active means hit-call score of the fitted dose curve at least 0.9, where 1 is the maximum; inactive means score below 0.9); conditions: actives raise or lower the signal
Procedure, shortened: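 Estrone secreted into medium quantified by LC-MS/MS after dansyl chloride derivatization, following 48 h chemical exposure (0.1% DMSO final) of forskolin-prestimulated (10 uM, 48 h) H295R cells; gain or loss fitted against DMSO; MTT viability in same wells.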

[16] = CEETOX_H295R_PROG: CeeTox H295R High-throughput Steroidogenesis Assay for Progesterone (PROG) (AID 2283442; active means hit-call score of the fitted dose curve at least 0.9, where 1 is the maximum; inactive means score below 0.9); conditions: actives raise or lower the signal
Procedure, shortened: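 Adrenal H295R line, forskolin-stimulated (10 uM, 48 h) before dosing. 48 h exposure, 0.1% DMSO vehicle. Secreted progesterone by reverse-phase HPLC with ESI+ MS/MS quantification; DMSO-normalised bidirectional curve fit.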

[17] = target: Bile acid receptor (Homo sapiens) (UniProt Q96RI1); assay: OT_FXR_FXRSRC1_1440: Odyssey Thera (OT) 24-hour HEK293T Protein-Complementation Assay for Farnesoid X receptor/SRC-1 Co-activator (AID 2283384)
Sequence of Bile acid receptor (Homo sapiens) (Q96RI1 whole entry, looked up, the tested form may be a part): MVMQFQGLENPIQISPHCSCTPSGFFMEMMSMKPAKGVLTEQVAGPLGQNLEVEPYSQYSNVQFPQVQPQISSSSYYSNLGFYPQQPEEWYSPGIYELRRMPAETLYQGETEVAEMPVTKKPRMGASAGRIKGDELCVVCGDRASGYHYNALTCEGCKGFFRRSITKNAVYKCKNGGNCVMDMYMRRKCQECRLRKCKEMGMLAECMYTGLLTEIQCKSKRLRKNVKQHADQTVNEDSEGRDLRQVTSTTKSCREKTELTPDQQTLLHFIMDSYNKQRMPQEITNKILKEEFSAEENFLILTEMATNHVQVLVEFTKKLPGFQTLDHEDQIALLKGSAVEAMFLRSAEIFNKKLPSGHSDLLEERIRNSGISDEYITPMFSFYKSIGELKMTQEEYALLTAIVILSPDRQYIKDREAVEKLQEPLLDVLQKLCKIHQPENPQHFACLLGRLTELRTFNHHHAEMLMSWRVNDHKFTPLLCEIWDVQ
Procedure, shortened: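 Measures ligand-driven FXR–SRC-1 co-activator recruitment in HEK293T via fragment complementation, fluorescence intensity at 24 h. DMSO served as negative control and baseline for gain-of-signal fitting.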

[18] = target: Bile acid receptor (Homo sapiens) (UniProt Q96RI1); assay: OT_FXR_FXRSRC1_0480: Odyssey Thera (OT) 8-hour HEK293T Protein-Complementation Assay for Farnesoid X receptor/SRC-1 Co-activator (AID 2283383)
Procedure, shortened: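 PCA, HEK293T, 8 h compound exposure; FXR–SRC-1 binding reconstitutes split reporter; fluorescence intensity; positive-direction fit vs DMSO.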

Measured: AC50

CCCCOC(=O)CCCCCCCCC(=O)OCCCC
inactive: [1] | [2] | [3] | [4] | [5] | [6] | [7] | [8]

Oc1ccc2c(c1)OC[C@@H](N1CCC(O)(c3ccc(F)cc3)CC1)[C@H]2O
not listed: [5] | [6] | [17] | [18]
inactive: all other assays above

CCCCCCCCCCC
inactive: [1] | [2] | [3] | [4] | [5] | [7] | [8]

O=c1c(O)c(-c2ccc(O)c(O)c2)oc2cc(O)cc(O)c12
inactive: [2] | [4] | [5] | [7] | [8]
active: [1] 19.2 µM | [3] 23.4 µM

CC(=O)OCCOCCOCCOC(C)=O
inactive: [1] | [2] | [3] | [17] | [4] | [5] | [6] | [7] | [8]

Cc1oc(-c2ccccc2)nc1CCOc1cccc2c1ccn2CCC(=O)O
inactive: [1] | [2] | [3] | [4]
active: [6] 2.57 µM and 4.49 µM | [7] 3.58 µM and 2.88 µM | [8] 87.9 µM

CCOC(=O)CCC(=O)OCC
active: [8] 85.1 µM
inactive: [1] | [2] | [3] | [4] | [5] | [7]

Clc1cc(Cl)c(Cl)cc1Cl
inactive: [1] | [2] | [3] | [4] | [5] | [7] | [8]

CN1CCCC1=O
inactive: [1] | [2] | [3] | [5] | [6] | [7] | [8]

O=[N+]([O-])C(CO)(CO)CO
inactive: [1] | [2] | [3] | [4] | [5] | [6] | [7] | [8]

C[Si]1(C)O[Si](C)(C)O[Si](C)(C)O[Si](C)(C)O1
inactive: [1] | [2] | [3] | [18] | [4] | [5] | [6] | [7] | [8]

CCCCCCCCCCCCCO
active: [4] 67.5 µM
inactive: [1] | [2] | [3] | [4] | [5] | [7] | [8]
